In PubChem BioAssay AID588742 (Southern Research Specialized Biocontainment Screening …, 2011):
The campaign covered roughly 1,800 compounds. About 410 (23%) were called active. How the calls were made is not given here. A selection follows. Measured potencies and affinities stand elsewhere.

Test: Vero cell cytotoxicity, cytotoxicity control for flavivirus capping enzyme inhibitors (AID 588742)
Details: Vero cells viability, cytotoxicity counter-screen; series mostly up to 40 µM; viability: at the top concentration

SMILES | viability
O=C(O)CCc1ccc(-c2ccc(Br)cc2)n1-c1ccc(O)cc1 | 95% (inactive)
CCCOc1cccc(C2C(C(=O)c3cc4ccccc4o3)=C(O)C(=O)N2c2cc(C)on2)c1 (configuration not stated) | 87.3% (inactive)
O=c1c2ccccc2nc2ccc(NCc3ccco3)nn12 | 97% (inactive)
CCOc1cc(/C=N/Nc2ccc(S(=O)(=O)Nc3ccccc3C(=O)O)cc2[N+](=O)[O-])cc(Cl)c1O | 100% (inactive)
Cc1nn(-c2ccccc2)c(Cl)c1/C=N/Nc1ccc(S(=O)(=O)Nc2ccccc2C(=O)O)cc1[N+](=O)[O-] | 90.9% (inactive)
C=CCOc1cccc(C2C(C(=O)c3ccc(C)o3)=C(O)C(=O)N2c2nccs2)c1 (configuration not stated) | 93.2% (inactive)
O=C1C(C=NCc2ccco2)=C(O)c2ccccc21 | 104% (inactive)
CC(C)C(C(=O)O)N1C(=O)/C(=C/C=C/c2ccco2)SC1=S (configuration not stated) | 97% (inactive)
CC(C(=O)O)N1C(=O)/C(=C/C=C/c2ccco2)SC1=S (configuration not stated) | 95.8% (inactive)
Cc1ccc(S(=O)(=O)NN/C(=N/S(=O)(=O)c2ccccc2)c2ccccc2)cc1 | 101% (inactive)
Cc1nn(-c2ccccc2)c2c1C(c1ccncc1)C(C#N)=C(N)O2 (configuration not stated) | 100% (inactive)
CCn1nc([N+](=O)[O-])c(C(C#N)c2nc3ccccc3n2C)c(Cl)c1=O (configuration not stated) | 101% (inactive)
Cn1nc([N+](=O)[O-])c(C(C#N)c2nc3ccccc3n2C)c(Cl)c1=O (configuration not stated) | 93.4% (inactive)
COC(=O)c1ccccc1N/C=C1\CCc2c(c(C)nn2-c2ccccn2)C1=O | 86.9% (inactive)
CCc1sc(/C=C(/C#N)C(N)=S)cc1[N+](=O)[O-] | 102% (inactive)
Cc1ccc(-n2nc(C)c3c2OC(N)=C(C#N)C3c2ccco2)cc1 (configuration not stated) | 98.1% (inactive)
CCSc1nnc(NC(=O)c2nc(S(=O)(=O)Cc3ccc(F)cc3)ncc2Cl)s1 | 95.4% [at 20 µM] (inactive)
CCOC(=O)c1c(-c2ccc(-c3ccccc3)cc2)csc1NC(=O)C1C2CCC(O2)C1C(=O)O (configuration not stated) | 83.1% (inactive)
Cc1noc(C)c1C(=O)Nc1ccc(N(C)C)cc1 | 106% (inactive)
CCC(=O)OC1(C)C(=O)C=C2C=C(C3CC3)OC=C2C1=O (configuration not stated) | 104% (inactive)
COc1ccc(/C=N/NC(=O)c2nnn(-c3nonc3N)c2CN(C)C2CCCCC2)cc1 | 100% (inactive)
C#CCOc1c(Cl)cc(/C=C2/C(=O)ON=C2C)cc1OCC | 102% (inactive)
COc1cc(/C=C2\S/C(=N/S(=O)(=O)Cc3ccccc3)NC2=O)c([N+](=O)[O-])cc1OC | 107% (inactive)
COc1ccc(S(=O)(=O)Nc2c(O)ccc3ccccc23)cc1OC | 102% (inactive)
NC(=S)n1[nH]c(-c2ccc([N+](=O)[O-])cc2)c(N=Nc2ccccc2[N+](=O)[O-])c1=O | 102% (inactive)
CN1C(=O)/C(=C/c2ccc(C(=O)Nc3ccc(O)cc3C(=O)O)cc2)SC1=S | 93.6% (inactive)
Cc1cccc(C)c1NC(=S)NC(=O)c1ccc(Br)o1 | 83.4% (inactive)
